Out of some 69,000 compounds screened, about 8,600 (12%) showed an effect of 50% or more. This is one part of a sample in which strong results are shown more often than they occur.

This assay has as its system Plasmodium berghei. Briefly: Screen against P. berghei liver stage (PbLuc), transformed with Luciferase, at 10uM. Format: functional, HepG2. The following applies: tested at 10 uM.
Take `CNC(=O)c1ccc(C2CN(C(=O)COC)CCO2)nc1` (centres undefined): the INHIBITION was determined as -26.8%.

As to `CN(C)C(=O)N1CC2(CCNCC2)c2cc(Cl)ccc21`, the INHIBITION is recorded as 83.5%.

In the case of `CN(C)CCN1CC2(CCCN(c3ncc(Cl)cc3F)C2)CCC1=O` (centres undefined), the INHIBITION was 37.7%.

On to `COCC(C)NC(=O)N1CCN(S(C)(=O)=O)CC1` (centres undefined), for which the INHIBITION stood at 5.91%.

Turning to `O=C(N1CCCCC1)N1CCN(c2ccc(Cl)nn2)C(=O)C1`, the INHIBITION turned out to be 30%.

Consider `Cc1ccc2c(n1)N(CCN(C)C)CCN(C(=O)c1ccsc1)C2`, for which the INHIBITION was 40.4%.

For the molecule `CN1CCCC[C@@H]2[C@H]1[C@@H](c1ccccc1)CCN2S(=O)(=O)N1CCCC1`, the INHIBITION worked out at 61.7%.

For the molecule `CCOC(=O)N1CCC(NC(=O)Nc2cccnc2OCC)CC1`, the INHIBITION is reported as -35.7%.

For the molecule `Cc1ncn(CCNC(=O)Nc2ccc(F)c(Cl)c2)c(=O)c1C`, the INHIBITION was 20.9%.

With `CC(C)=CCN1CC2(CCN(Cc3ncc[nH]3)CC2)CC1=O`, the INHIBITION is 4.82%.

Turning to `CCn1nc(C)c(CCNC(=O)C2CCCN(C(N)=O)C2)c1C` (centres undefined), the INHIBITION is recorded as -8.11%.

Regarding `CN(CCc1cnn(C)c1)C(=O)Cn1c(=O)[nH]c2ccccc21`, the INHIBITION is 27%.

`Cc1nn(C)c2c(NCc3cccnc3)nc(C3CC3)nc12`: the INHIBITION was 35.1%.

`Cc1nc(CN2C(=O)CC[C@@H]3[C@H]2CCN3C2CCOC2)cs1` (some centres undefined): the INHIBITION is given as -54.9%.

Turning to `CCc1cc(N2CCC(n3cc(C(=O)NCC(C)C)nn3)CC2)ncn1`, the INHIBITION is 71.4%.

On to `COCC1CN(c2ncc(F)cn2)Cc2cnn(C)c21` (centres undefined), for which the INHIBITION was 19.6%.

Consider `CN(C)c1cccc(C(=O)N2CCC(c3n[nH]c(C4CC4)n3)CC2)c1`, for which the INHIBITION is given as 13.3%.

In the case of `COc1ccccc1N1CCC(CNCc2cccc(C#N)c2)C1` (centres undefined), the INHIBITION is on record as 53.3%.

In the case of `CCOCCNC(=O)C1CCC(=O)N(CCc2ccc(Cl)cc2)C1` (centres undefined), the INHIBITION is 42.5%.

`CN1CC(c2cc(O)nc(NCc3ccc(Cl)cc3)n2)CC1=O` (centres undefined): the INHIBITION was -17.7%.

Take `CC(=O)N1CCC(n2nccc2-c2cnc(N3CCCC3)nc2)CC1`: the INHIBITION was found to be 33.7%.

Regarding `O=C1[C@H]2CN(Cc3cccs3)C[C@H]2CN1CCN1CCCC1`, the INHIBITION stood at 9.97%.

In the case of `COCCN(C)Cc1cc(Cl)ccc1OCC(O)CN1CCCCCC1` (centres undefined), the INHIBITION is recorded as 25.4%.

As to `CCC1=NN2C(=N)C(=Cc3cccn3-c3cccc(Cl)c3)C(=O)N=C2S1`, the INHIBITION amounted to 73.7%.

In the case of `CC1CCCN(S(=O)(=O)NCc2ccccc2Cn2cncn2)C1` (centres undefined), the INHIBITION was 37.4%.

Regarding `CCN(CC)CCCN1CCN(c2nc(C)cnc2C)CC1`, the INHIBITION is given as 71.1%.

Regarding `O=C(c1ccco1)N1CCC2(CCC(=O)N2Cc2cccc(F)c2)CC1`, the INHIBITION turned out to be -4.27%.

Turning to `CS(=O)(=O)NCc1cn2c(n1)CN(C(=O)c1ccc[nH]1)CC2`, the INHIBITION worked out at 27.3%.

As to `Cc1cccnc1CN1CCN(C(=O)c2ccn(C(C)(C)C)c2)CC1`, the INHIBITION is listed as 45%.

In the case of `N#Cc1ccc(OC2CCN(C(=O)c3ccccc3Cl)CC2)nc1`, the INHIBITION is listed as 7.44%.

In the case of `CNC(=O)CN1CCOCC12CCN(CCc1ccccc1)CC2`, the INHIBITION is listed as 38.1%.

Consider `CN1CCN(CCCNCc2cc(O)c3cc(F)ccc3n2)CC1`, for which the INHIBITION turned out to be 65.6%.

`Cc1ccc(CN2CCC3(CC2)C(=O)NCCN3CC2CC2)o1`: the INHIBITION was 89.3%.

For `CCc1nc(CN(C)C2CCN(Cc3nc(C4CC4)no3)C2)no1` (centres undefined), the INHIBITION is recorded as -31.6%.

Turning to `Cc1ccc(C(=O)N2C[C@H]3CCC[C@@]3(COCC3CCOCC3)C2)o1`, the INHIBITION was 62.5%.

For the molecule `CCNc1nc(N(C)C)nc(-n2cnc(SC)n2)n1`, the INHIBITION stood at 46.1%.

In the case of `Cc1nc(N2CCC(CC(=O)N3CCCC3)CC2)c2cnn(C)c2n1`, the INHIBITION is on record as 31.2%.

Consider `CN1CC[C@]2(CN(CC3CC3)C[C@H]2c2ccccc2)C1=O`, for which the INHIBITION came to 52.4%.

On to `O=C(NCc1ccco1)[C@@]12CCO[C@@H]1CCN(c1ncccn1)C2`, for which the INHIBITION is listed as 27.6%.

As for `CCN1CCN(c2ccc(CNC(=O)c3cc(C)on3)cn2)CC1`, the INHIBITION came out at 25.6%.

`COc1ccc(CN(C)C2CCN(C(=O)C(C)C)CC2)c2cccnc12`: the INHIBITION came out at 8.97%.

Consider `COCCN1C(=O)[C@@H]2CC[C@H]1CN(S(=O)(=O)c1ccc(OC)cc1)C2`, for which the INHIBITION came to 1.56%.

In the case of `CC(C)CCN1CCCC(Cn2cc(CCO)nn2)C1` (centres undefined), the INHIBITION is 6.69%.

As for `CN(C)C(=O)N1CCN(Cc2cnn(C)c2)CC2(CNC(=O)C2)C1` (centres undefined), the INHIBITION is 17.6%.

Turning to `Clc1ccc(-n2cnnc2CCCN2CCOCC2)cc1`, the INHIBITION is 15.6%.

In the case of `Cc1occc1C(=O)N1CCc2c(CNS(C)(=O)=O)cncc2C1`, the INHIBITION is on record as 6.55%.

As to `CCc1cnc(N2C[C@@H]3C[C@H](C(=O)NC4CCC4)[C@H](C2)O3)nc1`, the INHIBITION is reported as 5.63%.

As for `Cc1cnc(N2CCC[C@@H]3CN(S(C)(=O)=O)C[C@@H]32)nc1`, the INHIBITION was found to be 29.8%.

On to `CN(Cc1cccs1)C1CCC[C@@H]2CN(C(=O)c3cnccn3)C[C@H]12` (some centres undefined), for which the INHIBITION is recorded as 37.9%.

Consider `COc1ccc(C(=O)NS(=O)(=O)c2cncc(Br)c2)cc1`, for which the INHIBITION came to -2.48%.

As for `Cn1cccc1C(=O)N1CCCC(Cn2cc(CO)nn2)C1` (centres undefined), the INHIBITION is reported as -2.39%.

With `Cc1occc1C(=O)N1C[C@@H]2CCCO[C@@H]2[C@H](NC(=O)CC2CC2)C1`, the INHIBITION is 62.9%.

With `Cc1ncc(CN(Cc2ccccn2)Cc2ccccc2Cl)n1C`, the INHIBITION worked out at 69.4%.

In the case of `Cc1ccc(CN2C(=O)OCC2CO)c2ccccc12` (centres undefined), the INHIBITION is 40.3%.

As to `O=C(O)CNC(=O)Cc1csc(-c2cccc(Cl)c2)n1`, the INHIBITION worked out at 44.9%.

In the case of `Cc1cnn(CCNCc2ccccc2F)c1`, the INHIBITION stood at -14.6%.

Turning to `c1cnc(-c2nc(CN3CCCC3Cn3cncn3)cs2)nc1` (centres undefined), the INHIBITION was 27.6%.

Turning to `CCc1cnc(CN2CCC(O)(c3cc(OC)cc(OC)c3)CC2)o1`, the INHIBITION was 11.3%.

`COc1ccnc(CN2CCCC(CCc3ccc(F)cc3)C2)c1OC` (centres undefined): the INHIBITION amounted to 94.8%.

On to `Cc1nc2cc(O)nn2c(C)c1CCC(=O)N(C)Cc1cscn1`, for which the INHIBITION is -16.6%.

Turning to `CCN(CC1CCCCO1)C(=O)CCNC(=O)c1ccccc1F` (centres undefined), the INHIBITION is 28.5%.

`Cc1nc(=O)c(CC(=O)N2C[C@@H]3CC[C@H]2CN(C(=O)N(C)C)C3)c(C)[nH]1`: the INHIBITION was 0.547%.

For the molecule `c1cc(CN2CCOCC3(CCNCC3)C2)ccn1`, the INHIBITION was found to be 63.7%.

Regarding `Cc1ccnn1CCC(=O)N1C[C@@H]2CC[C@H]1CN(CC(=O)N(C)C)C2`, the INHIBITION worked out at 55.6%.

As for `Cc1ccc2nc(CNCCCN3CCCC3)cc(O)c2c1`, the INHIBITION turned out to be 41.5%.

Take `COc1cccc(S(=O)(=O)NC(=O)CCC2CCCO2)c1` (centres undefined): the INHIBITION was -9.76%.

On to `Cc1cc(C)c2c(NCc3nncn3C3CCCCC3)ncnc2n1`, for which the INHIBITION is given as -41.4%.

`Fc1ccccc1CN1CCCN(c2ncnc3[nH]ccc23)CC1`: the INHIBITION is 26.9%.

For `COc1ccc(C2=CN=C(C(F)(F)F)CC2N)cc1` (centres undefined), the INHIBITION was found to be -0.371%.

The record behind these values is ChEMBL document CHEMBL4513216, “Probing the Open Global Health Chemical Diversity Library for Multistage-Active Starting Points for Next-Generation Antimalarials” (ACS Infect Dis, 2020).
